Anaer choline gr: inhibitors of anaerobic choline-dependent gram-negative bacterial growth. Gram-negative bacterium anaerobic choline minimal medium, absorbance growth; active compounds read low. calls only. 55,000 tested, 0.2% active. AID 1963822; call rule not given here
Calls only; . = inactive; + = active, no number. The full list was thinned out, with hits kept by preference.

SMILES	Anaer choline gr
CN1[C@@H]2CC[C@H]1CC(OC1c3ccccc3CCc3ccccc31)C2 (stereo partly specified)	.
CN1CCN(c2nc3ccccc3nc2Cl)CC1	.
CCc1ccc(NC(=O)N2Cc3ccccc3-n3cccc3C23CCN(C)CC3)cc1	.
CN1C2CCC1CC(OC(c1ccc(F)cc1)c1ccc(F)cc1)C2 (stereo unspecified)	+
COc1ccc(CNC(=O)N2CCC3(C2)C(=O)N(C)c2ccc(OC)cc23)cc1 (stereo unspecified)	.
Fc1ccc(C(OCCN2CCN(CCCc3ccccc3)CC2)c2ccc(F)cc2)cc1	.
Cc1nnc2cc(N3CCN(C)CC3)cnn12	.
CN1CCc2cccc(Cl)c2CC1	+
CC(C)n1c(=O)[nH]c2c(C(=O)N3CCC4(CC3)OCCO4)snc2c1=O	.
CCOc1ccc([C@H]2[C@@H]3C(=NN2C(C)=O)C2CCN3CC2)cc1	.

Assay outcomes (PubChem)
